# In ChEMBL document CHEMBL3988442, “University of Dundee, Small-Polar-MMV Screening Library” (2021):
# In all, about 48,000 compounds went through this assay and about 13,000 (27%) showed an effect of 50% or more. Some of the results follow.
# Tested on: Wolbachia pipientis
# Experiment: Anti-Wolbachia Cell-Based Screen
# Assay type: functional
# Design: scale not given: in the data most compounds retested in dose-response had high values
# Conditions: 5 µM
row,Compound,Percent Effect
1,O=C1CCCc2occ(C(=O)N3CCCC4(CCNC4)C3)c21 (stereo unspecified),-0.7654%
2,NC(=O)c1cc(C2CCCN(C(=O)CCc3cccs3)C2)n[nH]1 (stereo unspecified),95.12%
3,Cn1ccnc1CN1C(=O)CO[C@H]2CN(Cc3ccccc3O)C[C@H]21,-13.53%
4,Cc1cc(C2CCCN(CCS(=O)(=O)c3ccccc3)C2)n[nH]1 (stereo unspecified),111.9%
5,Cc1cc(C)n(CC2CCCN2C(=O)c2cc[nH]n2)n1 (stereo unspecified),9.629%
6,CC(C)c1nc(N2CCC(N3CCCC(O)C3)CC2)c2cnn(C)c2n1 (stereo unspecified),109.7%
7,c1cncc(O[C@H]2COCCN(CC3CC3)C2)c1,-6.13%
8,Cc1nnc(CN2C[C@H](NC(=O)CC3CCCC3)[C@@H](C3CC3)C2)s1,-5.316%
9,O=C(NCC1CC1)[C@@H]1CCO[C@@H]2CCN(Cc3ccco3)C[C@H]21.O=C(O)C(F)(F)F,-5.269%
10,Cc1csc(C(Cc2ccsc2)NC(=O)CN(C)Cc2ccccn2)n1.Cl (stereo unspecified),143%
11,COCCn1ccnc1C1CCN(C(=O)c2cccc(COC)n2)CC1,-13.9%
12,CC(C)Cc1cc(C(=O)NCC2CCCN(Cc3ccco3)C2)on1 (stereo unspecified),50.17%
13,O=C(NCC(O)c1ccc(F)c(F)c1)c1ccccc1F (stereo unspecified),-40.57%
14,CNC(=O)C1CN(c2ccnc(C)n2)CCN1Cc1ccccc1 (stereo unspecified),49.78%
15,CCOc1ccc(C#N)cc1NCC(=O)Nc1cc(F)ccc1F,-5.639%
16,O=S(=O)(N1CCN(CC2CC2)CC1)N1CCCC1c1ccco1 (stereo unspecified),8.161%
17,CC(C)NC(=O)N1CCc2ncnc(-c3ccncc3)c2CC1.O=C(O)C(F)(F)F,129.4%
18,CC(CCN(C)C)NC(=O)c1cccc(C(F)(F)F)c1F (stereo unspecified),5.139%
19,CCc1[nH]ncc1C(=O)N1CCCN(Cc2cnn(C(C)C)c2)CC1,-9.524%
20,CC(C)NC(=O)N1CCc2onc(C(=O)NCCN(C)C)c2C1.O=C(O)C(F)(F)F,-1.789%
21,Cc1ncsc1C(=O)NC1CCN(Cc2ccc(C#N)cc2)CC1,-12.71%
22,Cc1c[nH]c(CN(C)c2nc(C3CCCC3)nc3c2cnn3C)n1,-9.015%

row,Compound,Percent Effect
1,O=C(NCC(O)c1ccc(F)cc1F)c1ccccc1F (stereo unspecified),15.04%
2,Cn1ccnc1CN1CCC2(COCCN(Cc3ccsc3)C2)C1 (stereo unspecified),14.38%
3,CCOC(=O)Cn1ccc2cc(NC(=O)N3CCSCC3)ccc21,-0.3314%
4,CCCNC(=O)CCc1ccnc2ccccc12,-4.736%
5,O=C(NCCS(=O)(=O)N1CCc2ccccc21)c1c(O)cc(F)cc1F,11.09%
6,COc1c(C)cnc(CN(C)C(=O)c2cccnc2N(C)C)c1C,-5.056%
7,O=C(O)C(F)(F)F.O=C(c1ccco1)N1CCCC2(CCN(c3nncs3)C2)C1 (stereo unspecified),102.9%
8,Cc1nnc2n1CCN(C(=O)C(OC1CCCC1)c1ccccc1)C2 (stereo unspecified),0.08716%
9,Cc1cccc(N(C)S(=O)(=O)c2cc(C(=O)O)cs2)c1C,-9.49%
10,COCC(=O)N1CCN(Cn2nc(C)c(Br)c2C)CC1,100.8%
11,CCCS(=O)(=O)N1CC(=O)N(CCCc2ccccc2)CC(O)C1 (stereo unspecified),106.2%
12,Cc1noc(C)c1CNCC1COCc2c(-c3ccoc3)nnn2C1.O=C(O)C(F)(F)F (stereo unspecified),-8.022%
13,COc1cccc(S(=O)(=O)NC(=O)COc2c(C)cccc2C)c1,-5.351%
14,CS(=O)(=O)NC[C@]12COC[C@H]1CN(C(=O)CC1CCCC1)C2,102.4%
15,O=C1Nc2ccccc2C1C1CCN(C(=O)C2CC2)CC1 (stereo unspecified),-3.481%
16,c1csc(-c2cc(CN3CCN(c4nccs4)CC3)no2)c1,7.977%
17,NS(=O)(=O)CCNC(=O)c1cc2cccc(F)c2o1,-1.054%
18,COc1cc(C(=O)N2CCCS2(=O)=O)cc(Cl)c1OC,11.62%
19,COc1ccccc1OCc1nc(C(C)C)no1,-14.46%
20,Cc1ccoc1C(=O)N1CC[C@@H]2CN(C3CCOCC3)CCO[C@@H]2C1.O=C(O)C(F)(F)F,107.8%
21,CCC(O)CN1CCN(C(=O)c2ccnc(N(C)C)c2)CC1 (stereo unspecified),-16.43%
22,CC(C)COc1cncc(NC(CO)c2ccco2)n1 (stereo unspecified),-5.064%

row,Compound,Percent Effect
1,O=C(Cn1cccnc1=O)NC(Cc1ccsc1)c1cccnc1 (stereo unspecified),105%
2,Fc1ccc(Cn2ncc3c2CN(c2noc(C4CC4)n2)C3)cc1,2.089%
3,Cc1nc(CNc2nc(-c3ccco3)nc3c2CCNCC3)n[nH]1,7.543%
4,COCCC(=O)N[C@H]1CN(c2nc(C)c3c(n2)CCCC3)C[C@@H]1C1CC1,40.93%
5,Clc1cc(NCc2ccncc2)nc2[nH]ccc12,93.22%
6,Cc1nc(C(=O)N2CC(C)Sc3ccccc32)cs1 (stereo unspecified),-0.9397%
7,CN1CCN(CCO)C(=O)C12CCN(c1nccs1)CC2,3.933%
8,CC(NC(=O)N1CCN(c2ccccc2)CC1)c1nncn1C (stereo unspecified),1.482%
9,CC(C)(C)n1ncc(C(=O)NCCCC(N)=O)c1C(F)(F)F,6.459%
10,CN(CCO)C(=O)c1coc(CN2CCN(c3ccccc3F)CC2)n1,24.23%
11,Cc1ccccc1C(=O)NC[C@@H]1CCN(C(=O)c2cccn2C)C[C@H]1O,2.167%
12,CN(C)C(C(=O)N1CCN(CCn2cccc2)CC1)c1ccc(F)cc1 (stereo unspecified),-11.45%
13,CN1CC(Oc2ccccc2)=NC(SCC(=O)Nc2ccccc2Cl)=N1,15.6%
14,O=C(O)C(F)(F)F.O=C(c1ccsc1)N1CCC2(CCN(Cc3ccccn3)C2=O)C1 (stereo unspecified),124%
15,Cc1noc(C)c1C(=O)N1CCC2(CCc3ccccc3C(=O)N2)C1 (stereo unspecified),127.4%
16,CCCS(=O)(=O)N1CCC2(CCCC(=O)N2C)CC1,-27.87%
17,CCNC(=O)c1nnn(Cc2ccccc2)c1OC,0.7251%
18,CCCc1cnc(C)nc1NCCc1nc(C)cc(=O)[nH]1,11.65%
19,CCN1CCOCC2(CCCN(c3nncs3)C2)C1 (stereo unspecified),-9.534%
20,CS(=O)(=O)N1C[C@@H]2COC[C@]2(COCC(=O)N2CCCC2)C1,114.9%
21,O=C(O)C(F)(F)F.O=C1CCC2(CCCN(C(=O)Cc3cccnc3)C2)N1 (stereo unspecified),-30.04%
22,O=C(O)C(F)(F)F.O=C1[C@H]2CN(CC3CCOCC3)C[C@H]2CN1Cc1cccc(F)c1,-3.595%
